Inconclusive results are not listed. Entries that show only a call come without a potency. Activity calls are given as the source filed them. Calls follow the shape of the dose curve; as a rule, active = well fitted activation curve with a large enough effect in the repeat runs; inconclusive = weak or mixed curves; inactive = flat fitted curve, though single readings scatter. Residues, ends and D or L forms follow the SMILES beside them.

The assay can be described thus: A CellTox Green Cytotoxicity Assay to monitor cytotoxicity in HEK293 cells - 16 hour (AID 1224888). Also: nearly all actives have a fitted effect of over 35% in size. The settings on record: CellTox Green fluorescence; series mostly up to 76.8 µM. The source says: National Center for Advancing Translational Sciences [NCATS]
NIH Chemical Genomics Center [NCGC]
U.S. Environmental Protection Agency [EPA]
National Institutes of Environmental Health Sciences [NIEHS]
National Toxicology Program [NTP]
Cell-based models are critical for drug discovery. Determining the natural cytotoxic effects resulting from test compounds is an essential research activity. A CellTox Green Cytotoxicity Assay to monitor cytotoxicity in real time of continues cell culture during 40 hours of the compound treatment was used to screen Tox21 10K library compounds in Hek293 cells. CellTox Green Cytotoxicity Assay is a nonlytic, homogeneous, biofluorescent method to measure cytotoxicity in cell culture after experimental manipulation. The assay system uses a proprietary asymmetric cyanine dye that is excluded from viable cells but preferentially stains the dead cell's DNA. […] Viable cells produce no appreciable increases in fluorescence. Therefore, the fluorescence signal produced by the binding interaction with dead cell DNA is proportional to cytotoxicity.
The mixture of Hek293 cell suspension and reagents were dispensed at 600cells/6 ul/well in 1536-well tissue culture treated black solid bottom plates using a Multidrop dispenser. After the assay plates were incubated at a 37 C/5% CO2 incubator for 5 hours, 23 nL of compounds dissolved in DMSO, positive and negative controls was transferred to the assay plate by a pintool work station. The plates were incubated at 37 C for 40 hours. The fluorescence intensity were measured at 0h, 8h, 16h, 24h, 32h and 40h time points using ViewLux plate reader during compound treatment.
In the case of `COc1c2occc2cc2ccc(=O)oc12`, the Potency entry was “inactive”.

As to `CCCC(O)C(CC)CO` (stereo not given), the Potency entry was “inactive”.

For `CC1(C)[C@@H]2CC[C@@]1(C)C(=O)C2`, the Potency result is “inactive”.

With `O=C(c1ccccc1)c1ccccc1`, the Potency entry was “inactive”.

For `O=C(O)C(=O)O`, the Potency entry is “inactive”.

Regarding `OCCc1ccccc1`, the Potency result was “inactive”.

With `Nc1ccn([C@H]2CC[C@@H](CO)O2)c(=O)n1`, the Potency result is “inactive”.

As to `O=NO`, the Potency result was “inactive”.

With `CCCC(CCC)C(=O)O`, the Potency entry was “inactive”.

Turning to `Cc1ccc(C)c(OCCCC(C)(C)C(=O)O)c1`, the Potency entry was “inactive”.

In the case of `O=C(O)/C=C\C(=O)O`, the Potency entry was “inactive”.

For the compound `Nc1ccc(S(=O)(=O)c2ccc(N)cc2)cc1`, the Potency entry was “inactive”.

For `NNC(=O)c1ccncc1`, the Potency entry is “inactive”.

In the case of `CCCCC(CC)COC(=O)/C=C/c1ccc(OC)cc1` (stereo not given), the Potency result is “inactive”.

On to `Cc1ccccc1C(OCCN(C)C)c1ccccc1` (stereo not given), for which the Potency result was “inactive”.

With `O=C(c1ccccc1)C(O)c1ccccc1` (stereo not given), the Potency result was “inactive”.

With `COC(=O)[C@H](Cc1ccccc1)NC(=O)[C@@H](N)CC(=O)O` (H-Asp-Phe-OMe), the Potency entry is “inactive”.

On to `CCCCC1C(=O)N(c2ccccc2)N(c2ccccc2)C1=O`, for which the Potency entry is “inactive”.

As to `C/C=C/c1ccc(OC)cc1`, the Potency entry was “inactive”.

For `CC(C)[C@@H]1CC[C@@H](C)C[C@H]1O`, the Potency result is “inactive”.

In the case of `CCCNC(=O)NS(=O)(=O)c1ccc(Cl)cc1`, the Potency entry is “inactive”.

Consider `NC(N)=O`, for which the Potency result was “inactive”.

Turning to `O=c1cc[nH]c(=S)[nH]1`, the Potency entry was “inactive”.

Turning to `NC(=O)c1ccccc1O`, the Potency result was “inactive”.

As to `CCCN(CCC)S(=O)(=O)c1ccc(C(=O)O)cc1`, the Potency result is “inactive”.

For `Cc1cc(=O)[nH]c(=S)[nH]1`, the Potency result was “inactive”.

Regarding `CC(O)CO` (stereo not given), the Potency result was “inactive”.

In the case of `O=C(O)c1cc(N=Nc2ccc(S(=O)(=O)Nc3ccccn3)cc2)ccc1O`, the Potency result was “inactive”.

Consider `CC(O)C(=O)O` (stereo not given), for which the Potency entry is “inactive”.

Take `Cn1c(=O)c2[nH]cnc2n(C)c1=O`: the Potency entry was “inactive”.

Turning to `O=C(C1CCCCC1)N1CC(=O)N2CCc3ccccc3C2C1` (stereo not given), the Potency entry is “inactive”.

On to `O=C(O)c1cccnc1`, for which the Potency entry was “inactive”.

With `NS(=O)(=O)c1cc(C(=O)O)c(NCc2ccco2)cc1Cl`, the Potency result was “inactive”.

For `CC(=O)Nc1nnc(S(N)(=O)=O)s1`, the Potency result is “inactive”.

With `OC(Cn1cncn1)(Cn1cncn1)c1ccc(F)cc1F`, the Potency entry is “inactive”.

For `CC(C)(Oc1ccc(C2CC2(Cl)Cl)cc1)C(=O)O` (stereo not given), the Potency result was “inactive”.

For `N=C(N)c1ccc(OCCCCCOc2ccc(C(=N)N)cc2)cc1`, the Potency entry was “inactive”.

Consider `Oc1ccc(/C=C/c2cc(O)cc(O)c2)cc1`, for which the Potency result is “inactive”.

On to `O=C(O)c1[nH]n(-c2ccc(S(=O)(=O)O)cc2)c(=O)c1N=Nc1ccc(S(=O)(=O)O)cc1`, for which the Potency result is “inactive”.

As to `CC(=O)NS(=O)(=O)c1ccc(N)cc1`, the Potency result was “inactive”.

For the origin of these results see PubChem BioAssay (Tox21).
